Experimental data as given in the supplement of paper PMC10732440.
± gives the standard deviation of the averaged measurements.

Test system: Caenorhabditis elegans N2 infected with Nematocida parisii ERTm1
Assay: progeny production relative to DMSO uninfected control; higher = more progeny despite microsporidia infection (inhibition of infection with low host toxicity)
Conditions: infection time 6 days
How it was run: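 Wild-type C. elegans L1 larvae, synchronised by bleaching, were added at 100 per well to 96-well plates containing K-medium, E. coli OP50 and 15,000 N. parisii spores/μL, and compound was pinned in to 100 μM or 40 μM in 1% DMSO. The plates were shaken at 21°C for 6 days, after which worms were stained with Rose Bengal, scanned on a flatbed scanner and counted using WorMachine. Each compound and dose was run three times. Progeny production is expressed as a percentage of wells with vehicle but no spores, averaged over the replicates.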

Row | SMILES | progeny production (40 µM) [%] | progeny production (100 µM) [%]
1 | CCc1cc(CCCOc2c(C)cc(-c3noc(C(F)(F)F)n3)cc2C)on1 | 5.28 ± 4 | 12.5 ± 14
2 | CC(C)N(c1cc(-c2ccccc2)sc1C(=O)O)C(=O)[C@H]1CC[C@H](C)CC1 | 4.15 ± 1.8 | 12.2 ± 7.8
3 | Cc1cc(CCCOc2c(C)cc(-c3noc(C(F)(F)F)n3)cc2C)on1 | 1.93 ± 0.29 | 15.4 ± 3.2
4 | CC(Oc1ccc(Cl)cc1Cl)C(=O)NCc1ccc2c(c1)OCO2 (stereo not drawn) | 3.27 ± 0.72 | 14.5 ± 9.6
5 | CC(=O)Nc1cc(NS(=O)(=O)c2ccc(Cl)cc2)cc2c(Cl)[nH]nc12 | 5.97 ± 4.1 | 8.68 ± 4
6 | O=c1[nH]cnc2c1ncn2[C@H]1CC[C@@H](CO)O1 | 6.61 ± 0.81 | 9.85 ± 7.2
7 | CCC(CC)[C@H](NC(C)=O)[C@@H]1[C@H](O)[C@@H](C(=O)O)C[C@H]1NC(=N)N | 6.29 ± 2.5 | 7.52 ± 7.1
8 | OCCC#Cc1nc(-c2ccc(F)cc2)c(-c2ccncc2)n1CCCc1ccccc1 | 5.08 ± 0.6 | 16.6 ± 12
9 | CC(C)(C)NC(=O)N[C@H](C(=O)N1C[C@H]2[C@@H]([C@H]1C(=O)NC(CC1CCC1)C(=O)C(N)=O)C2(C)C)C(C)(C)C (stereo partly drawn) | 3.73 ± 0.22 | 7.69 ± 4.1
10 | O=c1cc(OCc2ccccc2)ccn1Cc1ccccc1 | 5.55 ± 1.6 | 13.9 ± 13
11 | Nc1nc(O)c(Br)c(-c2cccc(Cl)c2)n1 | 4.12 ± 0.52 | 12.1 ± 5.2
12 | N#C/C(=C1/SC[C@H](c2ccc(Cl)cc2Cl)S1)n1ccnc1 | 3.11 ± 0.38 | 4.59 ± 2.5
13 | O=C(O)C(Cc1c[nH]c2ccccc12)N1C(=O)c2ccccc2C1=O (stereo not drawn) | 6.93 ± 1.2 | 9.79 ± 1.2
14 | COc1ccccc1NC(=O)c1ccccc1Sc1ccc([N+](=O)[O-])cc1 | 6.65 ± 3.2 | 14.7 ± 2.9
15 | Nc1nc(N)c2c(Sc3ccccc3)cccc2n1 | 3.69 ± 1.5 | 16.4 ± 12
16 | O=C(Cn1cnc2ccccc2c1=O)Nc1ccccc1 | 5.46 ± 4.2 | 8.2 ± 5.5
17 | CCc1cc(O)c(Oc2ccc(C(N)=O)cc2F)cc1F | 3.13 ± 2.7 | 8.3 ± 5.3
18 | C/C(=N\NC(=O)C1CC1c1ccccc1)c1ccc(NC(=O)c2ccco2)cc1 (stereo not drawn) | 2.3 ± 0.95 | 6.87 ± 1.1
19 | Cc1cc(C2CCCCC2)n(O)c(=O)c1 | 5.34 ± 2.3 | 33 ± 36
20 | Cc1ccc(NC(=O)c2cc(Cl)ccc2O)cc1 | 8.65 ± 5.8 | 8.35 ± 5.3
21 | NC(=O)c1c(N)sc2c1CCCCC2 | 3.71 ± 1.1 | 8.33 ± 4.8
22 | Cc1c(N)cccc1Cn1ccc(OCCc2cccs2)cc1=O | 7.99 ± 2.1 | 15.6 ± 15
23 | CCc1cc(Nc2cc(=O)n(CCN3CCN(C(=O)c4ccccc4)CC3)c(=O)[nH]2)ccc1C | 5.16 ± 2.4 | 21 ± 12
24 | O=C(Nc1nnc(-c2ccc(Cl)cc2)o1)c1nc2ccccc2s1 | 8.93 ± 4.2 | 6.47 ± 3.5

Row | SMILES | progeny production (40 µM) [%] | progeny production (100 µM) [%]
25 | CCCCCCC1c2ccc(O)cc2Oc2cc(O)ccc21 | 4.98 ± 1.8 | 29.9 ± 30
26 | O=C(NCc1ccccc1Cl)c1cnc2ccccc2n1 | 6.81 ± 1 | 12.1 ± 12
27 | c1cnc(NCc2ccc(CNc3ncccn3)cc2)nc1 | 3.1 ± 0.72 | 9.59 ± 5.8
28 | N[C@H](CCC(=O)N[C@@H](Cc1c[nH]c2ccccc12)C(=O)O)C(=O)O | 6.53 ± 2.2 | 14.8 ± 3.7
29 | COC(=O)Nc1nc2cc([S+]([O-])c3ccccc3)ccc2[nH]1 (stereo not drawn) | 6.27 ± 3.5 | 23 ± 20
30 | C=CCc1cc(Cc2cnc(N)nc2N)cc(OC)c1O | 3.9 ± 1.6 | 12.4 ± 5.1
31 | CC(C)Oc1ccc(-n2cnc3cc(/C=C\c4ccc(C(C)(C)O)cc4)ccc32)cc1 | 5 ± 1.6 | 10.6 ± 2
32 | CC(C)(C)c1cc(CCC(=O)N2CCC2)cc(C(C)(C)C)c1O | 5.76 ± 2.7 | 14.4 ± 8.6
33 | O=[N+]([O-])c1cn2c(n1)OC[C@@H](OCc1ccc(OC(F)(F)F)cc1)C2 | 7.03 ± 0.77 | 11.4 ± 5.1
34 | Nc1nc(C(F)(F)F)cc2c1[nH]c(=O)n2Cc1ccccc1 | 2.69 ± 0.61 | 17.2 ± 1.5
35 | O=C(c1cc(O)nc2ccccc12)N1CCN(c2ccccc2)CC1 | 5.44 ± 4.1 | 9.85 ± 7.2
36 | O=C(CC1Sc2ncnn2C1=O)Nc1ccc(Br)cc1 (stereo not drawn) | 6.82 ± 1.8 | 21.6 ± 10
37 | Cc1nc(N(C)C(=O)Cc2ccc(-c3ccccn3)cc2)sc1S(N)(=O)=O | 3.86 ± 0.4 | 12.9 ± 8.8
38 | COc1c(F)c(F)cc2c(=O)c(C(=O)O)cn(C3CC3)c12 | 6.01 ± 4.3 | 12.9 ± 4.6
39 | c1ccc(Cn2c(-c3ccccn3)nc3ccccc32)cc1 | 3.12 ± 1.9 | 4.55 ± 2.1
40 | CC(C)(C)c1ccc(C(Cn2cccc(C(F)(F)F)c2=O)NC2Cc3ccccc3C2)cc1 (stereo not drawn) | 1.91 ± 1.3 | 13.4 ± 9.4
41 | OB1OCc2cc(Cl)ccc21 | 4.68 ± 1.6 | 21.3 ± 17
42 | Cc1ccn2c(C(=O)NCc3ccccc3)c(C)nc2c1 | 9.26 ± 8.6 | 13.1 ± 10
43 | O=C(CCc1ccc2c(c1)OCO2)NCc1ccc(-c2ccccc2F)cc1 | 5.04 ± 3.2 | 14 ± 6.8
44 | COc1ccc2c(c1)cc(CNC(=O)c1cc3ccccc3o1)n2CC(=O)O | 3.92 ± 2.4 | 17.7 ± 17
45 | CCc1cc(O)c(Oc2cccnc2N)cc1F | 6.17 ± 3.4 | 10.2 ± 5.5
46 | COc1cc(NS(=O)(=O)c2ccc(C)cc2)c2ncccc2c1 | 5.38 ± 2.2 | 10.3 ± 3.9
47 | O=c1cc(Nc2ccc3ccccc3c2)[nH]c(=O)[nH]1 | 7.88 ± 1.4 | 8.48 ± 9.1
48 | O=C1NC(=O)C(Br)=C1Br | 12.2 ± 12 | 30.7 ± 9.8

Row | SMILES | progeny production (40 µM) [%] | progeny production (100 µM) [%]
49 | CCCCC(CC)CNC(=N)NC(=N)NCCCCCCNC(=N)NC(=N)NCC(CC)CCCC (stereo not drawn) | 5.25 ± 0.29 | 24.3 ± 32
50 | NC(=O)C(c1ccccc1)(c1ccccc1)[C@H]1CCCN(CCc2ccc3c(c2)CCO3)C1 | 7.34 ± 0.47 | 15.2 ± 18
51 | CC[C@@H](CO)NCCN[C@@H](CC)CO | 4.98 ± 2.4 | 6.91 ± 5.6
52 | Cc1c(CN(C)C(=O)/C=C/c2cnc3c(c2)C(C)(C)C(=O)N3)oc2ccccc12 | 6.13 ± 3.2 | 20.6 ± 20
53 | OC(Cn1cncn1)(Cn1cncn1)c1ccc(F)cc1F | 3.82 ± 1.7 | 22 ± 18
54 | O=[N+]([O-])/C(Br)=C/c1ccc(Br)o1 | 5.77 ± 1.4 | 26.4 ± 9.5
55 | CC(C)=CCC/C(C)=C/CNCCNC1C2CC3CC(C2)CC1C3 (stereo not drawn) | 6.62 ± 1.2 | 30 ± 23
56 | CN(C)CCCNC(=O)c1ccc(-c2cc(O)c3ncccc3c2)cc1 | 5.74 ± 3.9 | 10.5 ± 6.4
57 | C[C@@H]1O[C@@H]1P(=O)(O)O | 4.36 ± 0.35 | 15.3 ± 13
58 | Fc1ccc2c(/C=C/c3nnn[nH]3)c[nH]c2c1 | 3.91 ± 4 | 12.2 ± 9.8
59 | CC[C@@]1(O)C(=O)OCc2c1cc1n(c2=O)Cc2cc3c([N+](=O)[O-])cccc3nc2-1 | 5.77 ± 1.9 | 8.29 ± 3.3
60 | COc1cc(C(C(=O)NC2CCCCC2)N(C(=O)Cc2c[nH]c3ccccc23)c2ccc(C(C)C)cc2)cc(OC)c1OC (stereo not drawn) | 5.01 ± 0.57 | 7.98 ± 2
61 | Cn1c2ccccc2c(=O)c2c(O)cccc21 | 3.85 ± 0.59 | 13.6 ± 7.8
62 | N[C@@H]1CN(c2c(F)cc3c(=O)c(C(=O)O)cn([C@@H]4C[C@@H]4F)c3c2Cl)CC12CC2 | 9.37 ± 3.9 | 13.4 ± 6.8
63 | CN(C/C=C/C#CC(C)(C)C)Cc1cccc2ccccc12 | 5.74 ± 2.2 | 17.7 ± 11
64 | O=C(Nc1ccc(N2CCN(C(=O)c3ccccc3)CC2)cc1)c1ccc2c(c1)OCO2 | 5.03 ± 1.4 | 15.6 ± 10
65 | O=[N+]([O-])c1ccc2c(CCc3c[nH]c4ccccc34)c[nH]c2c1 | 8.93 ± 1.7 | 35.7 ± 12
66 | CCCCCOc1ccc(/C=C2\Oc3c(ccc(O)c3O)C2=O)c(O)c1 | 2.87 ± 0.23 | 11.2 ± 7
67 | O=C(O)/C=C/C=C/c1cccc(Oc2cc(Cl)cc(Cl)c2)c1 | 7.69 ± 2.2 | 13 ± 7.6
68 | O=C(O)CCNC(=O)c1ccccc1 | 13 ± 12 | 16.4 ± 8.7
69 | CCCC(=O)OCCc1ccccc1 | 5.19 ± 1.8 | 11.9 ± 12
70 | CC(C)Cn1c(=O)n(C)c(=O)c2c(-c3cncn3C)n(Cc3cccc4ccccc34)nc21 | 4.44 ± 2.9 | 6.12 ± 1.8
71 | Oc1cc(-c2cccc3ccccc23)[nH]n1 | 2.92 ± 0.16 | 18.4 ± 18
72 | CC(C)(C)c1cccc(-c2nc3cc(C(=N)N)ccc3[nH]2)c1O | 2.13 ± 0.25 | 20.4 ± 23

Row | SMILES | progeny production (40 µM) [%] | progeny production (100 µM) [%]
73 | O=C1CCC(N2C(=O)c3ccccc3C2=O)C(=O)N1 (stereo not drawn) | 9.53 ± 5.1 | 13.3 ± 8.9
74 | CCCCCCCc1[nH]c2ccccc2c(=O)c1O | 7.38 ± 1.2 | 21.2 ± 19
75 | O=C(O)c1cc(-c2ccc(Br)cc2)nc2ccc(Cl)cc12 | 4.63 ± 0.086 | 11.3 ± 3.5
76 | COc1cc(Cc2cc(N)nc(N)n2)cc(OC)c1OC | 5.56 ± 1.2 | 19.2 ± 12
77 | CCc1nc2ccccn2c1C(=O)NCc1ccccc1 | 6.11 ± 1.7 | 12.8 ± 11
78 | CC(C)(C)NC(=O)[C@@H]1C[C@@H]2CCCC[C@@H]2CN1C[C@@H](O)[C@H](Cc1ccccc1)NC(=O)[C@H](CC(N)=O)NC(=O)c1ccc2ccccc2n1 | 6.54 ± 4.7 | 6.35 ± 4.1
79 | Nc1ccc2oc(=O)ccc2c1I | 3.87 ± 2.3 | 7.24 ± 3.6
80 | Cc1ncc([N+](=O)[O-])n1CC(O)CN1CCOCC1 (stereo not drawn) | 9.17 ± 4.5 | 12.3 ± 8.3
81 | COc1ccc(SCC(=O)N2c3ccccc3Sc3ccccc32)cc1 | 5.84 ± 2.3 | 14.1 ± 5.9
82 | NC1C2CC3CC(C2)CC1C3 (stereo not drawn) | 4.96 ± 2.6 | 13.2 ± 3.6
83 | NC[C@H]1O[C@H](O[C@H]2[C@H](O)[C@@H](O[C@H]3O[C@H](CO)[C@@H](O)[C@H](N)[C@H]3O)[C@H](N)C[C@@H]2N)[C@H](N)C[C@@H]1O | 6.6 ± 2.4 | 11.7 ± 16
84 | C[C@H]1COc2c(N3CCN(C)CC3)c(F)cc3c(=O)c(C(=O)O)cn1c23 | 5.38 ± 2.2 | 12.8 ± 9.1
85 | N#Cc1c(F)c(Cl)c(NCc2ccccc2)c(C#N)c1F | 32.6 ± 17 | 15 ± 3.8
86 | COc1cccc(N2CCN(C3=Nc4c(F)cccc4[C@H](CC(=O)O)N3c3cc(C(F)(F)F)ccc3OC)CC2)c1 | 6.01 ± 2.9 | 14.7 ± 7.5
87 | CCc1nc(N)nc(N)c1C#CCc1ccccc1 | 8.69 ± 6 | 15.6 ± 5
88 | O=c1oc2ccc(Br)cc2cc1CSc1ncc[nH]1 | 6.6 ± 2.9 | 11.1 ± 7.2
89 | CS(=O)(=O)c1ccc(Oc2ccc(Cl)cc2)cc1 | 2.98 ± 0.48 | 13.1 ± 9.1
90 | Nc1nc(NC2Cc3ccc(F)cc3C2)nc(N2CCCCC2)n1 (stereo not drawn) | 5.65 ± 3.6 | 6.63 ± 4.3
91 | Cc1ccc(NC(=O)c2ccc(CN3CCN(C)CC3)cc2)cc1Nc1nccc(-c2cccnc2)n1 | 5.07 ± 2.9 | 9.12 ± 3.8
92 | CC(C)c1ccc(COc2cccc(-c3cc([S+](C)[O-])c(C#N)c(=O)[nH]3)c2)cc1 (stereo not drawn) | 2.96 ± 1.6 | 21.4 ± 25
93 | COc1ccc(C[C@@H](C)[C@@H](C)Cc2ccc(OC)c(OC)c2)cc1OC | 3.86 ± 0.4 | 16 ± 4.1
94 | O[C@@](Cn1cnnn1)(c1ccc(F)cc1F)C(F)(F)c1ccc(-c2ccc(OCC(F)(F)F)cc2)cn1 | 3.9 ± 1.3 | 11.8 ± 2.2
